Measured values from PubChem BioAssay (NCI).
The panel holds about 83,000 compounds, 20% with a hit somewhere; the sample as a whole holds those more often.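 In brief: 96-well plates, 48 h treatment, single concentration, percent growth endpoint.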

Assays:
Assay in all cases: NCI-60 one-dose screen, 48 h (100 = growth as untreated, 0 = no growth, -100 = all killed); active = growth percent below 10; inactive = the rest
SR leukemia = settings: 10 µM
RPMI-8226 leukemia = settings: 10 µM
OVCAR-8 ovarian = settings: 10 µM
OVCAR-5 ovarian = settings: 10 µM
OVCAR-4 ovarian = settings: 10 µM
SK-OV-3 ovarian = settings: 10 µM
IGROV1 ovarian = settings: 10 µM
OVCAR-3 ovarian = settings: 10 µM
HS 578T breast = settings: 10 µM
NCI/ADR-RES ovarian = settings: 10 µM
T-47D breast = settings: 10 µM
BT-549 breast = settings: 10 µM
MDA-MB-435 melanoma = settings: 10 µM
SW-620 colon = settings: 10 µM
MCF7 breast = settings: 10 µM unless noted
HCT-116 colon = settings: 10 µM
HCC-2998 colon = settings: 10 µM
KM12 colon = settings: 10 µM

Measured: growth

CC(=O)c1ccc(N=C(C#N)C2=C(O)c3ccccc3C2=O)cc1
inactive: SR leukemia 91.1% | RPMI-8226 leukemia 117% | OVCAR-8 ovarian 103% | OVCAR-5 ovarian 119% | OVCAR-4 ovarian 108% | SK-OV-3 ovarian 95% | IGROV1 ovarian 115% | OVCAR-3 ovarian 112% | HS 578T breast 107% | NCI/ADR-RES ovarian 105% | T-47D breast 93.4% | BT-549 breast 98.3% | MDA-MB-435 melanoma 110% | SW-620 colon 114% | MCF7 breast 83.1% | HCT-116 colon 106% | HCC-2998 colon 98.1% | KM12 colon 107%

Cc1cc(C)c(CC(=O)O)c(C)c1
inactive: SR leukemia 98.5% | RPMI-8226 leukemia 112% | OVCAR-8 ovarian 102% | OVCAR-5 ovarian 103% | OVCAR-4 ovarian 95.1% | SK-OV-3 ovarian 110% | IGROV1 ovarian 108% | OVCAR-3 ovarian 104% | HS 578T breast 109% | NCI/ADR-RES ovarian 103% | T-47D breast 106% | BT-549 breast 104% | MDA-MB-435 melanoma 104% | SW-620 colon 102% | MCF7 breast 95.9% | HCT-116 colon 105% | HCC-2998 colon 111% | KM12 colon 103%

CC(=O)c1ccc2c(ccc3ccccc32)c1
inactive: SR leukemia 97.2% | RPMI-8226 leukemia 101% | OVCAR-8 ovarian 94.7% | OVCAR-5 ovarian 104% | OVCAR-4 ovarian 100% | SK-OV-3 ovarian 112% | IGROV1 ovarian 101% | OVCAR-3 ovarian 115% | HS 578T breast 107% | NCI/ADR-RES ovarian 108% | T-47D breast 98.9% | BT-549 breast 98.1% | MDA-MB-435 melanoma 96.3% | SW-620 colon 99.7% | MCF7 breast 96.3% | HCT-116 colon 90.3% | HCC-2998 colon 109% | KM12 colon 106%

COc1ccccc1N=Nc1c(O)ccc2cc(S(=O)(=O)O)ccc12
inactive: SR leukemia 91.7% | RPMI-8226 leukemia 99.6% | OVCAR-8 ovarian 93.2% | OVCAR-5 ovarian 103% | OVCAR-4 ovarian 105% | SK-OV-3 ovarian 88.8% | IGROV1 ovarian 110% | OVCAR-3 ovarian 101% | HS 578T breast 100% | NCI/ADR-RES ovarian 99.8% | T-47D breast 91.4% | BT-549 breast 99.4% | MDA-MB-435 melanoma 108% | SW-620 colon 103% | MCF7 breast 93.2% | HCT-116 colon 103% | HCC-2998 colon 96.3% | KM12 colon 104%

CCOC(=O)CCCC(=O)OCC
inactive: SR leukemia 102% | RPMI-8226 leukemia 113% | OVCAR-8 ovarian 103% | OVCAR-5 ovarian 101% | OVCAR-4 ovarian 101% | SK-OV-3 ovarian 96.7% | IGROV1 ovarian 102% | OVCAR-3 ovarian 102% | HS 578T breast 96.2% | NCI/ADR-RES ovarian 106% | T-47D breast 96.4% | BT-549 breast 104% | MDA-MB-435 melanoma 106% | SW-620 colon 102% | MCF7 breast 97.9% | HCT-116 colon 97.9% | HCC-2998 colon 105% | KM12 colon 99.6%

N#CCc1ccc([N+](=O)[O-])cc1
inactive: SR leukemia 105% | RPMI-8226 leukemia 109% | OVCAR-8 ovarian 89.5% | OVCAR-5 ovarian 119% | OVCAR-4 ovarian 111% | SK-OV-3 ovarian 101% | IGROV1 ovarian 135% | OVCAR-3 ovarian 117% | HS 578T breast 98% | NCI/ADR-RES ovarian 106% | T-47D breast 98.6% | BT-549 breast 102% | MDA-MB-435 melanoma 114% | SW-620 colon 94.5% | MCF7 breast 89.8% | HCT-116 colon 109% | HCC-2998 colon 101% | KM12 colon 109%

CC(C)(N)COS(=O)(=O)O
inactive: SR leukemia 103% | RPMI-8226 leukemia 102% | OVCAR-8 ovarian 102% | OVCAR-5 ovarian 107% | OVCAR-4 ovarian 105% | SK-OV-3 ovarian 96.5% | IGROV1 ovarian 108% | OVCAR-3 ovarian 104% | HS 578T breast 99.8% | NCI/ADR-RES ovarian 114% | T-47D breast 108% | BT-549 breast 100% | MDA-MB-435 melanoma 94.6% | SW-620 colon 101% | MCF7 breast 95.5% | HCT-116 colon 95.4% | HCC-2998 colon 112% | KM12 colon 99.1%

CCCCNC1(C#N)CCN(Cc2ccccc2)CC1
inactive: SR leukemia 115% | RPMI-8226 leukemia 99.2% | OVCAR-8 ovarian 96.4% | OVCAR-5 ovarian 88.9% | OVCAR-4 ovarian 103% | SK-OV-3 ovarian 97.1% | IGROV1 ovarian 91.9% | OVCAR-3 ovarian 132% | HS 578T breast 101% | NCI/ADR-RES ovarian 88.3% | T-47D breast 17.8% | BT-549 breast 107% | MDA-MB-435 melanoma 97.5% | SW-620 colon 102% | MCF7 breast 102% | HCT-116 colon 98% | HCC-2998 colon 86.9% | KM12 colon 144%

C/C(=N\O)C1(O)CCCCC1
inactive: SR leukemia 94.3% | RPMI-8226 leukemia 100% | OVCAR-8 ovarian 94.1% | OVCAR-5 ovarian 103% | OVCAR-4 ovarian 110% | SK-OV-3 ovarian 98.1% | IGROV1 ovarian 97.9% | OVCAR-3 ovarian 94.7% | HS 578T breast 62.5% | NCI/ADR-RES ovarian 110% | T-47D breast 72.7% | BT-549 breast 102% | MDA-MB-435 melanoma 108% | SW-620 colon 101% | MCF7 breast 50.7% | HCT-116 colon 101% | HCC-2998 colon 109% | KM12 colon 94.6%
